# Measurements published in publication PMC7862700, “An all-to-all approach to the identification of sequence-specific readers for epigenetic DNA modifications on cytosine”.
# How the values were obtained:
# Experiment in all cases: DAPPL (digital affinity profiling via proximity ligation, sequencing); 10 mM Tris-HCl pH 7.5, 50 mM NaCl, 1 mM DTT, 4% glycerol, room temperature, 30 min; GST-TFs on glutathione beads, 16-mer random dsDNA library, 0.1% formaldehyde crosslink after washing; high values mean tight binding
# FEV = molecular target: T1, FEV (Homo sapiens, UniProt Q99581 1-238); conditions: protein: recombinant; tags: N-terminal GST; dsDNA, one strand shown
# T1 sequence: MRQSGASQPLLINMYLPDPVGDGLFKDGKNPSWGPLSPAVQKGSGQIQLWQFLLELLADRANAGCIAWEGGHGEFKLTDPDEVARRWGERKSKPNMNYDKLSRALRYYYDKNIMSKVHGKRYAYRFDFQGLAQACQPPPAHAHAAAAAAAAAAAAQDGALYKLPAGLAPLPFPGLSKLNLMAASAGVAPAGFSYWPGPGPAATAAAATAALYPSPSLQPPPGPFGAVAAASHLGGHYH
# Summary of the method: (§1)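 Binding signal is given per hexamer as its read frequency for a factor divided by its frequency in the tag-only sample. GST-fused human transcription factors were expressed in yeast, captured on glutathione beads, barcoded with DNA and pooled with that sample, then incubated with 200 nmole of a 16-mer random double-stranded DNA library in Tris/NaCl/DTT/glycerol buffer for 30 min at room temperature. The pools were then washed, crosslinked, proximity-ligated, amplified by PCR and sequenced on an Illumina NextSeq500.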
# ETV5 = ETV5 (Homo sapiens, UniProt P41161 1-510); conditions: protein: recombinant; tags: N-terminal GST; dsDNA, one strand shown
# ETV5, sequence (P41161 whole entry): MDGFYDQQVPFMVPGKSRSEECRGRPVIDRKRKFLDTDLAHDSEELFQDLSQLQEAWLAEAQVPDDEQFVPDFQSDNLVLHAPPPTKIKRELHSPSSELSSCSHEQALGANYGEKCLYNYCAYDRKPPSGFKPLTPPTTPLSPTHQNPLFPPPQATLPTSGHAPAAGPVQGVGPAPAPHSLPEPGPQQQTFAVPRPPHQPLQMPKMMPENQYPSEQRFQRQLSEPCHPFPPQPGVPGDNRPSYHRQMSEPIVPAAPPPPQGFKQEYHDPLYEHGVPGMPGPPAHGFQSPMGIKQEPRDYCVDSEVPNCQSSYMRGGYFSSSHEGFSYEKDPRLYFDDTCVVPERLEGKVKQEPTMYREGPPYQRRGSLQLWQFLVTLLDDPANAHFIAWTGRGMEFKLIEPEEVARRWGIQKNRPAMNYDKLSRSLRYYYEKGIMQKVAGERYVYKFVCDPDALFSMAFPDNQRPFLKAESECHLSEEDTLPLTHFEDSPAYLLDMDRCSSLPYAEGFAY
# Summary of the method: as §1
# HSF1 = HSF1 (Homo sapiens, UniProt Q00613 1-529); conditions: protein: recombinant; tags: N-terminal GST; chain copies: 3; dsDNA, one strand shown
# HSF1, sequence (Q00613 whole entry): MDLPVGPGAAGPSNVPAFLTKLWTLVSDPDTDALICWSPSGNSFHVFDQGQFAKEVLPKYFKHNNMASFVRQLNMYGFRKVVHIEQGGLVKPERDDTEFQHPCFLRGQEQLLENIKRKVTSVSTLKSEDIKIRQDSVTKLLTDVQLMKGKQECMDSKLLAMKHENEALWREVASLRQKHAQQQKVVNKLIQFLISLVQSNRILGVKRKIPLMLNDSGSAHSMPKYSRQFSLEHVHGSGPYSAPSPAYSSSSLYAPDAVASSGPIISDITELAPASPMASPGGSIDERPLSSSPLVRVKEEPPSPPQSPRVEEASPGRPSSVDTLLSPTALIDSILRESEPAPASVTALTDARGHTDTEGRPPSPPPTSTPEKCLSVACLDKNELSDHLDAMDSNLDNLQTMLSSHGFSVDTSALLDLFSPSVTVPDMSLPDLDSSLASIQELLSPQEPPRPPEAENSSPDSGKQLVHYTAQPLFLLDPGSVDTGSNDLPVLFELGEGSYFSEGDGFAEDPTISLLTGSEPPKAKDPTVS
# Summary of the method: as §1
# SPIC = molecular target: T2, SPIC (Homo sapiens, UniProt Q8N5J4 1-248); conditions: protein: recombinant; tags: N-terminal GST; dsDNA, one strand shown
# T2 sequence: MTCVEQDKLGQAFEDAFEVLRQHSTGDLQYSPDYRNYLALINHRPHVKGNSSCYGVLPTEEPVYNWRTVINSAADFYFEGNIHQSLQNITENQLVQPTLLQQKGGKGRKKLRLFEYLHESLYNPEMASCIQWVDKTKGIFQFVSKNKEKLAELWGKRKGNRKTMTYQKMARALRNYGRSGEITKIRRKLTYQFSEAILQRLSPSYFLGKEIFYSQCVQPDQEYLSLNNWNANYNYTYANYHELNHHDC
# Summary of the method: as §1
# ELF4 = ELF4 (Homo sapiens, UniProt Q99607 1-663); conditions: protein: recombinant; tags: N-terminal GST; dsDNA, one strand shown
# ELF4, sequence (Q99607 whole entry): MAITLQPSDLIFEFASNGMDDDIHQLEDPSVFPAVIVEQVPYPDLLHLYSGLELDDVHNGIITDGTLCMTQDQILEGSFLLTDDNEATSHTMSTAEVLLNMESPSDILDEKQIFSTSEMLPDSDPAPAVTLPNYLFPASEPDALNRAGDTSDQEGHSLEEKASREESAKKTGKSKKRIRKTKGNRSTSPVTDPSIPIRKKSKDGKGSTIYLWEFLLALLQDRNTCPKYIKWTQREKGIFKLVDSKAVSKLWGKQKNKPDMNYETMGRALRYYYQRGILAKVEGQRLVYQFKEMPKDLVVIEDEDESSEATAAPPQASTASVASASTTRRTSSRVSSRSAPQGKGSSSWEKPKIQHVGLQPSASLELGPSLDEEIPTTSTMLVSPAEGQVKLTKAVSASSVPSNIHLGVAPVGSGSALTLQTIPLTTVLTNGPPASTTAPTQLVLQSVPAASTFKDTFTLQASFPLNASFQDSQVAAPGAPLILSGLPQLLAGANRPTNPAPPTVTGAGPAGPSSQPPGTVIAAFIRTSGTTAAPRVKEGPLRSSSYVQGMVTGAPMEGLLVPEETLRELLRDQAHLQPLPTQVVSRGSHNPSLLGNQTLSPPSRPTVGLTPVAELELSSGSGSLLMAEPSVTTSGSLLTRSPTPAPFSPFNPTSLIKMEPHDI
# Summary of the method: as §1
# ELK4 = molecular target: T3, ELK4 (Homo sapiens, UniProt P28324-2 1-405); conditions: protein: recombinant; tags: N-terminal GST; dsDNA, one strand shown
# T3 sequence: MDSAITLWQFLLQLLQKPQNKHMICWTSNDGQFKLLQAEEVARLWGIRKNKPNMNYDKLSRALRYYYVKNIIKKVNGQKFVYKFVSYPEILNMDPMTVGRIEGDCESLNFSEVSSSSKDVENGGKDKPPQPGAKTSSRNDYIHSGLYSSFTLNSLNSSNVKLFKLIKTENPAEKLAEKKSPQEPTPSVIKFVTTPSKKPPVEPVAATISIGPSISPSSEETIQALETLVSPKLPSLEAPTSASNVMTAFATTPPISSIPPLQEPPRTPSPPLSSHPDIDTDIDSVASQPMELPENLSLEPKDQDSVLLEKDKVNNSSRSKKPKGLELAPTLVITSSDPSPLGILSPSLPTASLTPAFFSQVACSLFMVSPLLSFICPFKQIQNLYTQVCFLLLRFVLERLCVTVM
# Summary of the method: as §1
# ETV2 = molecular target: T4, ETV2 (Homo sapiens, UniProt O00321 1-342); conditions: protein: recombinant; tags: N-terminal GST; dsDNA, one strand shown
# T4 sequence: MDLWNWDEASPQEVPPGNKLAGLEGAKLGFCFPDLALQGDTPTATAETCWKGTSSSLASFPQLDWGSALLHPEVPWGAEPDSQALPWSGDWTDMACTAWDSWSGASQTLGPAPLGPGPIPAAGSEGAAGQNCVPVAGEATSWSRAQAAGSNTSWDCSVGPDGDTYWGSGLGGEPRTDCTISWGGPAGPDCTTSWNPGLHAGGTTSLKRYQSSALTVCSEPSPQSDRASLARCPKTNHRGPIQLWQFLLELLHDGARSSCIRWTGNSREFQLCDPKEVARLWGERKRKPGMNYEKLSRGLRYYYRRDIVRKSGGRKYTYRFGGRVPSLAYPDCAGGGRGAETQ
# Summary of the method: as §1
# ELF3 = molecular target: T5, ELF3 (Homo sapiens, UniProt P78545 1-371); conditions: protein: recombinant; tags: N-terminal GST; dsDNA, one strand shown
# T5 sequence: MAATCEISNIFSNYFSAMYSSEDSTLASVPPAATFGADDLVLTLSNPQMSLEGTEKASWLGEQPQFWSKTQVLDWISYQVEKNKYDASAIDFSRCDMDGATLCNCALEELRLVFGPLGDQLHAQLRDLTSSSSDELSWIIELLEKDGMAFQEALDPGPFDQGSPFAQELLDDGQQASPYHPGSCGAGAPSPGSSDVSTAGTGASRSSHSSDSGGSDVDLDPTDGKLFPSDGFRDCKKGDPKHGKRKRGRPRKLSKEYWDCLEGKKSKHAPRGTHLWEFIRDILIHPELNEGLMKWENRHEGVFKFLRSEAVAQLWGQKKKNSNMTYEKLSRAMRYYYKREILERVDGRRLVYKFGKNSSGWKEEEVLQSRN
# Summary of the method: as §1
# CRX = CRX (Homo sapiens, UniProt O43186 1-299); conditions: protein: recombinant; tags: N-terminal GST; dsDNA, one strand shown
# CRX, sequence (O43186 whole entry): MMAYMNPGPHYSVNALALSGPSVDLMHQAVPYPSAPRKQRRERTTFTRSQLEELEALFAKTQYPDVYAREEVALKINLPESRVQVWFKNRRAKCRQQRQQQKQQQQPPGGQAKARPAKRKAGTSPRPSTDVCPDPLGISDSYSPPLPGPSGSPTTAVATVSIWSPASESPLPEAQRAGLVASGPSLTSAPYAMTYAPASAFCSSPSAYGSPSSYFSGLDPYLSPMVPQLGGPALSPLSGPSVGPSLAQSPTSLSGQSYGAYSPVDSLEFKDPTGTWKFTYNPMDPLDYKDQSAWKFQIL
# Summary of the method: as §1
# ETV1 = ETV1 (Homo sapiens, UniProt P50549 1-477); conditions: protein: recombinant; tags: N-terminal GST; dsDNA, one strand shown
# ETV1, sequence (P50549 whole entry): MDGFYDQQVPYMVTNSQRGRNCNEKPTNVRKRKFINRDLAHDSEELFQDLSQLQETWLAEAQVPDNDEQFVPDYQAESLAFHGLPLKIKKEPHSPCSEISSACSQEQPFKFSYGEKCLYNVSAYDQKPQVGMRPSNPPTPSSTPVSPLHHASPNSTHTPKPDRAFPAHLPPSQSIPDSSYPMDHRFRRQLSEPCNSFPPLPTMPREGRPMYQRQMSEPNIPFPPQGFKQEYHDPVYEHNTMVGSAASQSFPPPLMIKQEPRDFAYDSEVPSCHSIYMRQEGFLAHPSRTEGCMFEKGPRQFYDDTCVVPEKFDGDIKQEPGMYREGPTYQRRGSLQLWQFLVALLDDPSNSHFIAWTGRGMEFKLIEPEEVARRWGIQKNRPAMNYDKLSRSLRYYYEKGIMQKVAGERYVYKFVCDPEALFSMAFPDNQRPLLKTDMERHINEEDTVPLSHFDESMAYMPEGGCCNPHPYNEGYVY
# Summary of the method: as §1
# ERF = molecular target: T6, ERF (Homo sapiens, UniProt P50548 1-548); conditions: protein: recombinant; tags: N-terminal GST; dsDNA, one strand shown
# T6 sequence: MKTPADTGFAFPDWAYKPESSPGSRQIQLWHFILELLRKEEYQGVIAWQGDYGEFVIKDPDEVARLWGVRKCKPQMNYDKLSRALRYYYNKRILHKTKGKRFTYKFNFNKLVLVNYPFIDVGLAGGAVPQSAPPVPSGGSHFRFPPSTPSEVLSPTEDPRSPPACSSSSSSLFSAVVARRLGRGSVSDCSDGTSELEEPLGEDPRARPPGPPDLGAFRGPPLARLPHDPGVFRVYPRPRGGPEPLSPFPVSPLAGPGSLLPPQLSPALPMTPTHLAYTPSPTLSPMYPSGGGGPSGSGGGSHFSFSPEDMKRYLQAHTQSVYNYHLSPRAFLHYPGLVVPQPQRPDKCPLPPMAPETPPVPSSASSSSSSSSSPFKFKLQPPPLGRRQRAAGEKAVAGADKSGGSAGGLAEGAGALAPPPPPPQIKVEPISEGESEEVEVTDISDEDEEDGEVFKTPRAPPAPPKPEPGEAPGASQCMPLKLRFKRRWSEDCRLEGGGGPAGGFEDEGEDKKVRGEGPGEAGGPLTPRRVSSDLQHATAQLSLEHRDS
# Summary of the method: as §1
# ETV3L = molecular target: T7, ETV3L (Homo sapiens, UniProt Q6ZN32 1-361); conditions: protein: recombinant; tags: N-terminal GST; dsDNA, one strand shown
# T7 sequence: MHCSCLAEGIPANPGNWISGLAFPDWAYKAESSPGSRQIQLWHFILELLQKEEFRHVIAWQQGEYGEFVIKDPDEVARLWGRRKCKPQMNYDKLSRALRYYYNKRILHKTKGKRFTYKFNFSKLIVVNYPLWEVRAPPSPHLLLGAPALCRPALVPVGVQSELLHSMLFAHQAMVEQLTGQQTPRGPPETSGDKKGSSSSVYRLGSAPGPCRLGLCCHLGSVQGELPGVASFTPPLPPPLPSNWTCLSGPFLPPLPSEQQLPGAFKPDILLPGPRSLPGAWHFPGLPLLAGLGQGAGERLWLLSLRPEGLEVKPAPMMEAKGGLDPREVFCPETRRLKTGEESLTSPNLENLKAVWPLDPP
# Summary of the method: as §1
# ETS2 = molecular target: T8, ETS2 (Homo sapiens, UniProt P15036 1-469); conditions: protein: recombinant; tags: N-terminal GST; dsDNA, one strand shown
# T8 sequence: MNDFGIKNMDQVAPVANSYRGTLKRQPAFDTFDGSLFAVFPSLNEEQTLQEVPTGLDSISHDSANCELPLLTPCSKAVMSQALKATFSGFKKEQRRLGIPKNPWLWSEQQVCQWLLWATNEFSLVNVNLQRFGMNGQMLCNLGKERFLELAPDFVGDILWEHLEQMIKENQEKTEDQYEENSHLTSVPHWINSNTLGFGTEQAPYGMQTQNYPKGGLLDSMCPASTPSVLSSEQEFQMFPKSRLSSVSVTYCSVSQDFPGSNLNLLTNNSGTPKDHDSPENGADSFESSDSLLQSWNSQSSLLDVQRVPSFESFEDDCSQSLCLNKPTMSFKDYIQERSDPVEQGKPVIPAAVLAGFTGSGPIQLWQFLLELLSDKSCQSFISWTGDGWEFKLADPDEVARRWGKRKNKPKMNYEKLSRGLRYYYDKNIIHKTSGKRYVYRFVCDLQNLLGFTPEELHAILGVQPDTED
# Summary of the method: as §1
# SPDEF = molecular target: T9, SPDEF (Homo sapiens, UniProt O95238 1-335); conditions: protein: recombinant; tags: N-terminal GST; dsDNA, one strand shown
# T9 sequence: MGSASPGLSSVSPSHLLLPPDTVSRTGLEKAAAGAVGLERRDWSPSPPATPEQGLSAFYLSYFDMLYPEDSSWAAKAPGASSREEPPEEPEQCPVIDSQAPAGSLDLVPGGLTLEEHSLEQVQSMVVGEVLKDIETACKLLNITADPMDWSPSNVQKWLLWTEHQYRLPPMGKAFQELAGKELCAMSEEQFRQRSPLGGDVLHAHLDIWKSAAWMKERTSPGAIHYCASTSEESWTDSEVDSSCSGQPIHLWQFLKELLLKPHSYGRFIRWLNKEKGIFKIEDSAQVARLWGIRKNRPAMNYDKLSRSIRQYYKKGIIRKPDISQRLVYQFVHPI
# Summary of the method: as §1
# ETV7 = molecular target: T10, ETV7 (Homo sapiens, UniProt Q9Y603 1-341); conditions: protein: recombinant; tags: N-terminal GST; dsDNA, one strand shown
# T10 sequence: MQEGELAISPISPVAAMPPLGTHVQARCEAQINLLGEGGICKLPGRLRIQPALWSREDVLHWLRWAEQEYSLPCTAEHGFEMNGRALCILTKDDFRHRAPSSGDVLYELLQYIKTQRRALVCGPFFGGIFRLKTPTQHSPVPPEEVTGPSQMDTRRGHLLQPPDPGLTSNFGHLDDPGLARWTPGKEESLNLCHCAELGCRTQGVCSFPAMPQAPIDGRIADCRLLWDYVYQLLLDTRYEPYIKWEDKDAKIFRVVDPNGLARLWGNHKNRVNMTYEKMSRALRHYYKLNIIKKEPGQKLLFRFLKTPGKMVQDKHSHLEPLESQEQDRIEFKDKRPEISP
# Summary of the method: as §1
# ELF5 = molecular target: T11, ELF5 (Homo sapiens, UniProt Q9UKW6-2 1-255); conditions: protein: recombinant; tags: N-terminal GST; dsDNA, one strand shown
# T11 sequence: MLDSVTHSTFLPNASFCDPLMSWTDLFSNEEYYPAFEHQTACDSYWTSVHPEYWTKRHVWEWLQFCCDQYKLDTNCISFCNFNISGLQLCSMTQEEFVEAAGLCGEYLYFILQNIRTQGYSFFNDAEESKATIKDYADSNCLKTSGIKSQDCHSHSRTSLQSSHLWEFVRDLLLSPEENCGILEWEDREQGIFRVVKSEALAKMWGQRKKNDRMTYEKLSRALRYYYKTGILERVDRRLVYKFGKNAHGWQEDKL
# Summary of the method: as §1
# ETV3 = molecular target: T12, ETV3 (Homo sapiens, UniProt P41162-2 1-143); conditions: protein: recombinant; tags: N-terminal GST; dsDNA, one strand shown
# T12 sequence: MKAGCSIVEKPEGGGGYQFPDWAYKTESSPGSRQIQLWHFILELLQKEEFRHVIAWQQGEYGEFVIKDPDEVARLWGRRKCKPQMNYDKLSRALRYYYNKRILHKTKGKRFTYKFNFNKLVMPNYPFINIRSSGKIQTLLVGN
# Summary of the method: as §1
# ETV6 = ETV6 (Homo sapiens, UniProt P41212 1-452); conditions: protein: recombinant; tags: N-terminal GST; dsDNA, one strand shown
# ETV6, sequence (P41212 whole entry): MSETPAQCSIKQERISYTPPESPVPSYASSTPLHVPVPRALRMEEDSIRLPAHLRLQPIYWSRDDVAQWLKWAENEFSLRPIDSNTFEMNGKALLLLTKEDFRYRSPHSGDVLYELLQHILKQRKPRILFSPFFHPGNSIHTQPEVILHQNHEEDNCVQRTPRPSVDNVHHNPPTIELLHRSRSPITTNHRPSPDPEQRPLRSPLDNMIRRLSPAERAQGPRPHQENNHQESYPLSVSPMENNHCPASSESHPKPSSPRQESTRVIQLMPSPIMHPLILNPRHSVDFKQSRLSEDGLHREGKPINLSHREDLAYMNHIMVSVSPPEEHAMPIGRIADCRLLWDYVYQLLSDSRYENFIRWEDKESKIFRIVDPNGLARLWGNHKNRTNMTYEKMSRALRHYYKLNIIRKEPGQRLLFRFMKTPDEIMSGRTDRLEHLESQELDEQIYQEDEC
# Summary of the method: as §1
sequence,measurement,setting,value
GATGAT,binding signal,FEV,"1.18 fold enrichment (6-mer frequency, TF over GST control)"
same,binding signal,ETV5,"1.31 fold enrichment (6-mer frequency, TF over GST control)"
same,binding signal,HSF1,"1.49 fold enrichment (6-mer frequency, TF over GST control)"
same,binding signal,SPIC,"1.23 fold enrichment (6-mer frequency, TF over GST control)"
same,binding signal,ELF4,"1.32 fold enrichment (6-mer frequency, TF over GST control)"
same,binding signal,ELK4,"1.26 fold enrichment (6-mer frequency, TF over GST control)"
same,binding signal,ETV2,"1.33 fold enrichment (6-mer frequency, TF over GST control)"
same,binding signal,ELF3,"1.33 fold enrichment (6-mer frequency, TF over GST control)"
same,binding signal,CRX,"1.68 fold enrichment (6-mer frequency, TF over GST control)"
same,binding signal,ETV1,"1.27 fold enrichment (6-mer frequency, TF over GST control)"
same,binding signal,ERF,"1.5 fold enrichment (6-mer frequency, TF over GST control)"
same,binding signal,ETV3L,"1.31 fold enrichment (6-mer frequency, TF over GST control)"
same,binding signal,ETS2,"1.23 fold enrichment (6-mer frequency, TF over GST control)"
same,binding signal,SPDEF,"1.32 fold enrichment (6-mer frequency, TF over GST control)"
same,binding signal,ETV7,"1.36 fold enrichment (6-mer frequency, TF over GST control)"
same,binding signal,ELF5,"1.24 fold enrichment (6-mer frequency, TF over GST control)"
same,binding signal,ETV3,"1.39 fold enrichment (6-mer frequency, TF over GST control)"
same,binding signal,ETV6,"1.3 fold enrichment (6-mer frequency, TF over GST control)"
